Experimental data as given in PubChem BioAssay (NCI).
This is part of a sample that, as a whole, favours compounds with a hit. Of some 83,000 tested, about 20% had one in any assay.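 How to read the values: 0–100, growth inhibition (40 = 60% inhibited); 0, no net growth; -100 to 0, cell death (-40 = 40% of starting cells died; -100 = all dead).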 The source made the active and inactive calls. The calls were made as follows: active = growth percent below 10; inactive = the rest.

Columns and labels:
Assay in all cases: NCI-60 one-dose screen, 48 h (100 = growth as untreated, 0 = no growth, -100 = all killed)
Settings in all cases: 10 µM unless noted
SR leukemia = system: SR leukemia
RPMI-8226 leukemia = system: RPMI-8226 leukemia
OVCAR-8 ovarian = system: OVCAR-8 ovarian
OVCAR-5 ovarian = system: OVCAR-5 ovarian
OVCAR-4 ovarian = system: OVCAR-4 ovarian
SK-OV-3 ovarian = system: SK-OV-3 ovarian
OVCAR-3 ovarian = system: OVCAR-3 ovarian
HS 578T breast = system: HS 578T breast
NCI/ADR-RES ovarian = system: NCI/ADR-RES ovarian
T-47D breast = system: T-47D breast
BT-549 breast = system: BT-549 breast
MDA-MB-435 melanoma = system: MDA-MB-435 melanoma
SW-620 colon = system: SW-620 colon
MCF7 breast = system: MCF7 breast
HCT-116 colon = system: HCT-116 colon
HCC-2998 colon = system: HCC-2998 colon
KM12 colon = system: KM12 colon
IGROV1 ovarian = system: IGROV1 ovarian

Measured: growth

NC(=O)c1cccc(N2Cc3ccccc3OC3=C2C(=O)c2c(O)ccc(O)c2C3=O)c1
inactive: SK-OV-3 ovarian 20.8% | HS 578T breast 20.9% | NCI/ADR-RES ovarian 10%
active: SR leukemia -5.71% | RPMI-8226 leukemia -13.4% | OVCAR-8 ovarian -41.9% | OVCAR-5 ovarian -68.1% | OVCAR-4 ovarian -93.5% | OVCAR-3 ovarian -94.2% | T-47D breast -36.9% | BT-549 breast -56.8% | MDA-MB-435 melanoma -27.3% | SW-620 colon -66.6% | MCF7 breast -22.3% | HCT-116 colon -69.1% | HCC-2998 colon -21.1% | KM12 colon -48.9%

CCCCCCCCCCn1cc[n+](C)c1
inactive: SR leukemia 104% | RPMI-8226 leukemia 116% | OVCAR-8 ovarian 11.5% | OVCAR-5 ovarian 45.6% | OVCAR-4 ovarian 22.7% | SK-OV-3 ovarian 44.5% | OVCAR-3 ovarian 45.9% | HS 578T breast 30.3% | NCI/ADR-RES ovarian 82.2% | T-47D breast 24.6% | SW-620 colon 44.1% | HCT-116 colon 17.6% | HCC-2998 colon 31.1% | KM12 colon 14%
active: MDA-MB-435 melanoma 7.98% | MCF7 breast 3.94%

COc1cc2oc(-c3cccc(NC(=O)Nc4ccc5c(c4)OCO5)c3)cc(=O)c2c(OC)c1OC
active: RPMI-8226 leukemia -1.59%
inactive: SR leukemia 33.3% | OVCAR-8 ovarian 44.3% | OVCAR-5 ovarian 118% | OVCAR-4 ovarian 69.1% | IGROV1 ovarian 62.5% | OVCAR-3 ovarian 56% | HS 578T breast 59.4% | NCI/ADR-RES ovarian 57.6% | BT-549 breast 59.8% | MDA-MB-435 melanoma 68.7% | SW-620 colon 57.3% | MCF7 breast 65.1% | HCT-116 colon 50.2% | HCC-2998 colon 59.2% | KM12 colon 48.5%

CCCCOc1nc2c(C)cccc2cc1C1CNC(=O)c2ccccc2N1 (stereo unspecified)
inactive: SR leukemia 18.1% | RPMI-8226 leukemia 57.5% | OVCAR-8 ovarian 81.2% | OVCAR-5 ovarian 112% | OVCAR-4 ovarian 71.7% | SK-OV-3 ovarian 69.2% | OVCAR-3 ovarian 20% | HS 578T breast 69.7% | NCI/ADR-RES ovarian 51.3% | T-47D breast 58.4% | BT-549 breast 74.5% | SW-620 colon 42.3% | MCF7 breast 15.8% | HCT-116 colon 45.9% | HCC-2998 colon 101% | KM12 colon 56.4%
active: MDA-MB-435 melanoma 4.51%

O=C1C2=C(C(=O)c3c(O)ccc(O)c31)N(c1cccnc1)Cc1ccccc1O2
inactive: SK-OV-3 ovarian 53.8% | HS 578T breast 26.1% | NCI/ADR-RES ovarian 13.4%
active: SR leukemia -10.1% | RPMI-8226 leukemia -8.47% | OVCAR-8 ovarian 2.92% | OVCAR-5 ovarian -39.6% | OVCAR-4 ovarian -95% | OVCAR-3 ovarian -89.5% | T-47D breast -28.4% | BT-549 breast -54.1% | MDA-MB-435 melanoma -14.2% | SW-620 colon -45.9% | MCF7 breast -18% | HCT-116 colon -71% | HCC-2998 colon -31.2% | KM12 colon -4.03%

COc1ccc(C2CC(=O)Nc3c2c(C)nn3-c2nc3ccccc3[nH]2)cc1OC (stereo unspecified)
inactive: SR leukemia 32.8% | RPMI-8226 leukemia 85.4% | OVCAR-8 ovarian 62% | OVCAR-5 ovarian 111% | SK-OV-3 ovarian 17.7% | OVCAR-3 ovarian 83.2% | NCI/ADR-RES ovarian 77.7% | T-47D breast 65.7% | MDA-MB-435 melanoma 24.7% | SW-620 colon 78.3% | MCF7 breast 46.4% | HCT-116 colon 17.4% | HCC-2998 colon 96.5% | KM12 colon 82.6%

C#CCN1C(=O)/C(=c2\sc3n(c2=O)NC2C(N=3)N(CC)C(=O)N2CC)c2ccccc21 (stereo unspecified)
active: MDA-MB-435 melanoma -26.6%
inactive: SR leukemia 15.5% | RPMI-8226 leukemia 59.3% | OVCAR-8 ovarian 66.9% | OVCAR-5 ovarian 73.8% | IGROV1 ovarian 66% | OVCAR-3 ovarian 23.1% | HS 578T breast 56.6% | NCI/ADR-RES ovarian 41.7% | SW-620 colon 41% | MCF7 breast 42.2% | HCT-116 colon 27% | HCC-2998 colon 100% | KM12 colon 46.8%

C=C1C(=O)O[C@H]2[C@H]1CC/C(Cn1cc(-c3ccc(N)cc3)nn1)=C\CC[C@@]1(C)O[C@@H]21
inactive: OVCAR-5 ovarian 38.4% | SK-OV-3 ovarian 83.8% | IGROV1 ovarian 18.4% | HS 578T breast 62.4% | NCI/ADR-RES ovarian 69.8% | HCC-2998 colon 50.8% | KM12 colon 51.5%
active: SR leukemia 7.69% | RPMI-8226 leukemia -8.22% | OVCAR-8 ovarian -5.97% | OVCAR-3 ovarian -30.7% | T-47D breast -40.4% | BT-549 breast -43.3% | MDA-MB-435 melanoma -7.57% | SW-620 colon -44.8% | MCF7 breast 2.62% | HCT-116 colon -56%

COC12CC(=O)C(C(C)=O)=C(O)C1(C)c1c(O)c(C)c(O)c(C(C)=O)c1O2 (stereo unspecified)
inactive: SR leukemia 69.9% | RPMI-8226 leukemia 44.5% | OVCAR-8 ovarian 58.7% | OVCAR-5 ovarian 99.7% | SK-OV-3 ovarian 104% | IGROV1 ovarian 68.9% | OVCAR-3 ovarian 59.2% | HS 578T breast 75.4% | T-47D breast 81% | BT-549 breast 78.7% | MDA-MB-435 melanoma 87.3% | SW-620 colon 80.2% | MCF7 breast 80.9% | HCT-116 colon 80.6% | HCC-2998 colon 65.9% | KM12 colon 49.6%

COc1ccc(C(=O)c2cc(OC)c(OC)c(OC)c2)cc1/C=C/C(=O)c1ccc2c(c1)OCO2
inactive: OVCAR-8 ovarian 19.4% | SK-OV-3 ovarian 36.6% | IGROV1 ovarian 16.9% | HS 578T breast 54% | T-47D breast 33.1% | MDA-MB-435 melanoma 21.6% | MCF7 breast 19.8% | HCC-2998 colon 27.3%
active: SR leukemia -10.3% | RPMI-8226 leukemia -3.8% | OVCAR-5 ovarian -16.7% | OVCAR-3 ovarian 1.03% | NCI/ADR-RES ovarian 5.77% | BT-549 breast -10.4% | SW-620 colon -35.4% | HCT-116 colon -78.6% | KM12 colon -12%

O=C(Nc1ccc(I)cc1)c1cc([N+](=O)[O-])ccc1O
inactive: SR leukemia 36.6% | RPMI-8226 leukemia 10.1% | OVCAR-8 ovarian 39.9% | OVCAR-5 ovarian 54.8% | SK-OV-3 ovarian 38.6% | IGROV1 ovarian 39.6% | OVCAR-3 ovarian 18.3% | HS 578T breast 16.1% | NCI/ADR-RES ovarian 29.1% | T-47D breast 29.9% | BT-549 breast 34.3% | MDA-MB-435 melanoma 38.5% | SW-620 colon 35.2% | MCF7 breast 18.9% | HCT-116 colon 19.3% | HCC-2998 colon 16.1% | KM12 colon 21%

COc1ccc(S(=O)(=O)N2CCN(c3cc4c(cc3F)c(=O)c(C(=O)O)cn4C3CC3)CC2)c(OC)c1
inactive: SR leukemia 81.6% | RPMI-8226 leukemia 86.7% | OVCAR-8 ovarian 92.4% | OVCAR-5 ovarian 110% | SK-OV-3 ovarian 98.6% | IGROV1 ovarian 101% | OVCAR-3 ovarian 95.8% | NCI/ADR-RES ovarian 102% | T-47D breast 75% | BT-549 breast 95% | MDA-MB-435 melanoma 97.7% | MCF7 breast 98.4% | HCT-116 colon 102% | HCC-2998 colon 118% | KM12 colon 91.1%

COc1cc2nc(SCc3cc(OC)c(OC)c(OC)c3)n(Cc3ccccc3)c(=O)c2cc1OC
active: SR leukemia 6.25% | OVCAR-3 ovarian 6.2% | NCI/ADR-RES ovarian -15.8% | MDA-MB-435 melanoma -20.3%
inactive: RPMI-8226 leukemia 54.8% | OVCAR-5 ovarian 53.7% | OVCAR-4 ovarian 44.2% | SK-OV-3 ovarian 29.8% | IGROV1 ovarian 39.2% | HS 578T breast 26.7% | T-47D breast 35.9% | BT-549 breast 16.8% | SW-620 colon 33.5% | MCF7 breast 10.1% | HCT-116 colon 14.7% | HCC-2998 colon 40.9% | KM12 colon 15.4%

Cc1cccc(NC(=O)c2sc3nc4c(cc3c2N)CCC4)c1C
inactive: SR leukemia 25% | OVCAR-8 ovarian 14.1% | OVCAR-5 ovarian 44% | SK-OV-3 ovarian 37.9% | IGROV1 ovarian 44.6% | HS 578T breast 28.6% | T-47D breast 64% | BT-549 breast 61.7% | SW-620 colon 28.6% | MCF7 breast 13% | HCT-116 colon 19.7% | HCC-2998 colon 33.1% | KM12 colon 12.2%
active: RPMI-8226 leukemia -5.02% | NCI/ADR-RES ovarian -16.2% | MDA-MB-435 melanoma -26.9%

Nc1nn2cc(-c3ccc(Cl)s3)nc2c2ccccc12
inactive: SR leukemia 49.7% | RPMI-8226 leukemia 92% | OVCAR-8 ovarian 105% | OVCAR-5 ovarian 79.1% | SK-OV-3 ovarian 103% | IGROV1 ovarian 44.7% | OVCAR-3 ovarian 77.8% | HS 578T breast 96.7% | NCI/ADR-RES ovarian 86.7% | T-47D breast 55.8% | MDA-MB-435 melanoma 93.4% | MCF7 breast 44.3% | HCT-116 colon 77.6% | HCC-2998 colon 92.4% | KM12 colon 79.2%
